From PubChem BioAssay (EPA / NIEHS)
“And” between values parts separate entries of the source, which are not always exact repeats. Identical values can stand only once. Inconclusive results are not listed. The source holds several records for some structures; these can differ, active in one and inactive in another. The source made the active and inactive calls. The calls were made as follows, unless noted: active = hit-call score of the fitted dose curve at least 0.9, where 1 is the maximum; inconclusive = response in the unintended direction; inactive = score below 0.9.

Experiments:
[1] = target: Estrogen receptor beta (Homo sapiens) (UniProt Q92731); assay: OT_ER_ERbERb_1440: Odyssey Thera (OT) 24-hour HEK293T Protein-Complementation Assay for Estrogen Receptor-beta/-beta Homodimer (AID 2283380);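 also: fluorescence gain from ER beta LBD homodimer complementation read by laser scanning cytometry; scored as signal increase over DMSO baseline for both agonists and antagonists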
Sequence of Estrogen receptor beta (Homo sapiens) (Q92731 whole entry, looked up, the tested form may be a part): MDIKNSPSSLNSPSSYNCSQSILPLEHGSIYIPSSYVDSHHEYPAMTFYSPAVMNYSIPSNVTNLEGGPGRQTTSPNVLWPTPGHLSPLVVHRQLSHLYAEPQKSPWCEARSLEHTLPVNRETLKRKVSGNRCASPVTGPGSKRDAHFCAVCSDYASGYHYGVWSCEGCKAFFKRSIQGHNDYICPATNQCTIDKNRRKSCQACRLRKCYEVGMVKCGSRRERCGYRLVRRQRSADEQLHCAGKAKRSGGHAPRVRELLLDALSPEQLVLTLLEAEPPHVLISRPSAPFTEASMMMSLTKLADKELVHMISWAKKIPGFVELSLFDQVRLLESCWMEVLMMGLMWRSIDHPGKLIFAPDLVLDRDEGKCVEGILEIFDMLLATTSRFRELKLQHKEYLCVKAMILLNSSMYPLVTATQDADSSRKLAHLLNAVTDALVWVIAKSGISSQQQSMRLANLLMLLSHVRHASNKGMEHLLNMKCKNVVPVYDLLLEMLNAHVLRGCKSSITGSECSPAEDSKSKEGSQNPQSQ
In short: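 HEK293T cells stably expressing human ER-beta LBD (aa 310-547) PCA homodimer pair, dosed 24 h; formaldehyde-fixed, Draq5-stained. Readout: increase in nuclear (agonist) or nuclear plus cytoplasmic (antagonist) fluorescence intensity versus DMSO, gain-of-signal fitting.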

[2] = target: Estrogen receptor (Homo sapiens) (UniProt P03372); assay: OT_ERa_GFPERaERE_0480: Odyssey Thera (OT) 8-hour HeLa Transcription Induction Assay for Estrogen Receptor (AID 2283381; active = hit-call score of the fitted dose curve at least 0.9, where 1 is the maximum; inactive = score below 0.9)
Sequence of Estrogen receptor (Homo sapiens) (P03372 whole entry, looked up): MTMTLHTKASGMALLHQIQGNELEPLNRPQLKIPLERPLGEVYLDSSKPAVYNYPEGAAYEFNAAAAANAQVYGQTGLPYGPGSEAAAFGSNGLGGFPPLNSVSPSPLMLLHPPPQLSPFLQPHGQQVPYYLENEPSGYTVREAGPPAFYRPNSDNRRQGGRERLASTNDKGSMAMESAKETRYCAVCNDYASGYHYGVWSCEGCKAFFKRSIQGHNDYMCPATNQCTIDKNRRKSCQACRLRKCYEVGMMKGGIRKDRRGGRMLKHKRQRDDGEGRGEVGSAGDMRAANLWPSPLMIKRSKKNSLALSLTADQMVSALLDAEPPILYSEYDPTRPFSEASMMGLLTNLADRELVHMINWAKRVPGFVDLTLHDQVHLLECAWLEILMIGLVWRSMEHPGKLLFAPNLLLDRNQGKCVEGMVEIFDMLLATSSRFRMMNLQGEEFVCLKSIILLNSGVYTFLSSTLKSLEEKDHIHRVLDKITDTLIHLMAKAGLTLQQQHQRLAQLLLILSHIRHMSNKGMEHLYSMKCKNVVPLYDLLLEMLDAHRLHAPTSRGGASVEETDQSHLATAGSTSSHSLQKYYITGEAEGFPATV
In short: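 Fluorescence microscopy with high-content image analysis measures ERE-driven GFP induction in HeLa cells at 8 h post-dose. Increases fitted against DMSO baseline.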

[3] = target: Estrogen receptor (Homo sapiens) (UniProt P03372); assay: OT_ERa_GFPERaERE_0120: Odyssey Thera (OT) 2-hour HeLa Transcription Induction Assay for Estrogen Receptor (AID 2283382)
In short: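 Fluorescence-microscopy images of the GFP-ERα/ERE reporter, scored by high-content image algorithms, give the readout. HeLa exposure lasted 2 h, and only signal increase over DMSO was fitted.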

[4] = target: Bile acid receptor (Homo sapiens) (UniProt Q96RI1); assay: OT_FXR_FXRSRC1_0480: Odyssey Thera (OT) 8-hour HEK293T Protein-Complementation Assay for Farnesoid X receptor/SRC-1 Co-activator (AID 2283383)
Sequence of Bile acid receptor (Homo sapiens) (Q96RI1 whole entry, looked up, the tested form may be a part): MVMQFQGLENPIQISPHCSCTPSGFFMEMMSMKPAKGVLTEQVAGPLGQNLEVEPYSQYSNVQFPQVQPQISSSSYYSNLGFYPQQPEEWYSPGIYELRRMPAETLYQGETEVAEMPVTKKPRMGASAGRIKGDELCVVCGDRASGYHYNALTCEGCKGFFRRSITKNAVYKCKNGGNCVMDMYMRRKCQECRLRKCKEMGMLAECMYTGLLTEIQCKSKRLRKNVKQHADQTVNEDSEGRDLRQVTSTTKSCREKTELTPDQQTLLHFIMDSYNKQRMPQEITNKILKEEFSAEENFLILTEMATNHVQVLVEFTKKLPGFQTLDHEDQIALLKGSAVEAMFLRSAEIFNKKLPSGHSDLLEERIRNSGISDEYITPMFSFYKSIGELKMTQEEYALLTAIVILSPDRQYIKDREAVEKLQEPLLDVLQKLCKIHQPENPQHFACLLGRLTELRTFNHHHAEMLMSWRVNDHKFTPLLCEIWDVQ
In short: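 Binding of FXR to coactivator SRC-1 was read as fluorescence from a reconstituted split reporter in HEK293T cells, 8 h after chemical addition. Only increases in signal versus DMSO were fit.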

[5] = target: Bile acid receptor (Homo sapiens) (UniProt Q96RI1); assay: OT_FXR_FXRSRC1_1440: Odyssey Thera (OT) 24-hour HEK293T Protein-Complementation Assay for Farnesoid X receptor/SRC-1 Co-activator (AID 2283384)
In short: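 Protein-fragment complementation: FXR and SRC-1 fused to reporter fragments that reassemble on interaction, read by fluorescence intensity. Human HEK293T cells measured 24 h post-dose; positive-direction fit versus DMSO.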

[6] = target: Retinoic acid receptor RXR-alpha (Homo sapiens) (UniProt P19793); assay: OT_NURR1_NURR1RXRa_0480: Odyssey Thera (OT) 8-hour HEK293T Protein Complementation Assay for Nurr1/retinoid X receptor (RXR) (AID 2283385)
Sequence of Retinoic acid receptor RXR-alpha (Homo sapiens) (P19793 whole entry, looked up, the tested form may be a part): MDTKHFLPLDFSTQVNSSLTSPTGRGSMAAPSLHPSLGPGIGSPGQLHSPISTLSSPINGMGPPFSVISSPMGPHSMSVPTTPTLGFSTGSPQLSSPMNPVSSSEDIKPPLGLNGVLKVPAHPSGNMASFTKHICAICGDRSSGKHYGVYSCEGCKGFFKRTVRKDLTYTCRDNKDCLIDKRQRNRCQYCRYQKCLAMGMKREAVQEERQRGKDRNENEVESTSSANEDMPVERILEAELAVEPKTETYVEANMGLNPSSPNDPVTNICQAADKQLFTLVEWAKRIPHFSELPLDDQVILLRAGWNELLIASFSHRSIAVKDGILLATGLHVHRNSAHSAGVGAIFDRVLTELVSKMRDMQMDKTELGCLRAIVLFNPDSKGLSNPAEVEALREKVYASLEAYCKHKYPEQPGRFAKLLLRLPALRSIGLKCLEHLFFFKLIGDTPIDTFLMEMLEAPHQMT
In short: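 Interaction of Nurr1 with RXRα read as reconstituted reporter fluorescence in a HEK293T fragment-complementation system, 8 h post-treatment; increase over DMSO baseline analysed.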

[7] = target: Retinoic acid receptor RXR-alpha (Homo sapiens) (UniProt P19793); assay: OT_NURR1_NURR1RXRa_1440: Odyssey Thera (OT) 24-hour HEK293T Protein Complementation Assay for Nurr1/retinoid X receptor (RXR) (AID 2283386)
In short: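 Gain in fluorescence, fitted relative to DMSO, reflects Nurr1–RXRα association in HEK293T cells after 24 h dosing. Bait and prey are each linked to a reporter-protein fragment that reassembles on interaction.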

[8] = target: Peroxisome proliferator-activated receptor gamma (Homo sapiens) (UniProt P37231); assay: OT_PPARg_PPARgSRC1_0480: Odyssey Thera (OT) 8-hour Protein-Complementation Assay for Peroxisome Proliferator-activated Receptor Gamma / SRC-1 Co-activator (AID 2283387);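 also: nuclear to cytoplasmic split Venus YFP fluorescence ratio reporting PPARg SRC-1 interaction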
Sequence of Peroxisome proliferator-activated receptor gamma (Homo sapiens) (P37231 whole entry, looked up, the tested form may be a part): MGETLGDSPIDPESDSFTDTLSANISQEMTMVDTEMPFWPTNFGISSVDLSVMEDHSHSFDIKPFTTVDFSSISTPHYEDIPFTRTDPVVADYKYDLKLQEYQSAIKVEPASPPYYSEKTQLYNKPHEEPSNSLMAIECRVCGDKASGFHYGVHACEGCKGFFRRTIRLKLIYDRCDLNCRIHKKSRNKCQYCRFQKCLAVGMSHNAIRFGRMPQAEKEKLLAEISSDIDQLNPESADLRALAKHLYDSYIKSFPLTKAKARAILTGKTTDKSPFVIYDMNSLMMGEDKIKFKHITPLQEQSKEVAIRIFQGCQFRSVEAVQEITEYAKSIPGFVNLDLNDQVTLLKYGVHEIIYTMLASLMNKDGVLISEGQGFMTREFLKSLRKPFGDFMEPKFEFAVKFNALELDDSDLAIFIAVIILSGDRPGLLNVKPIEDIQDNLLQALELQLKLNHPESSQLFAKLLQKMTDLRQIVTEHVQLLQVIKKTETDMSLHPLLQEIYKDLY
In short: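 Read-out: 488 nm N/C fluorescence ratio from complemented Venus YFP fragments, ≥350 cells per image, gain-of-signal fitted against DMSO baseline. Fusions of PPARg/SRC-1 with IFP1/IFP2 expressed transiently in HEK293T; compounds applied 8 h.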

[9] = target: Peroxisome proliferator-activated receptor gamma (Homo sapiens) (UniProt P37231); assay: OT_PPARg_PPARgSRC1_1440: Odyssey Thera (OT) 24-hour Protein-Complementation Assay for Peroxisome Proliferator-activated Receptor Gamma/ SRC-1 Co-activator (AID 2283388);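 also: nuclear to cytoplasmic ratio of reconstituted Venus YFP fluorescence in fixed imaged cells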
In short: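 Transient HEK293T, YFP fragments 1-158/159-239 (mutant IFP1/IFP2) fused to PPARg/SRC-1; 24 h dosing; fix 4% formaldehyde, Draq5; Opera imaging 488/635 nm; N/C ratio, gain vs DMSO.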

[10] = CEETOX_H295R_OHPREG: CeeTox H295R High-throughput Steroidogenesis Assay for OH-Pregnenolone (OHPREG) (AID 2283434; active = hit-call score of the fitted dose curve at least 0.9, where 1 is the maximum; inactive = score below 0.9); settings: actives raise or lower the signal
In short: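 Readout: HPLC-MS/MS of 17alpha-hydroxypregnenolone in medium after 48 h chemical exposure of H295R cells pretreated with forskolin. Values fitted bidirectionally relative to DMSO; chemicals reducing viability to 20–70% were retested after 10-fold dilution.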

[11] = CEETOX_H295R_OHPROG: CeeTox H295R High-throughput Steroidogenesis Assay for OH-Progesterone (OHPROG) (AID 2283435; active = hit-call score of the fitted dose curve at least 0.9, where 1 is the maximum; inactive = score below 0.9;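 as to AC50: 17alpha-hydroxyprogesterone secreted into medium measured by HPLC-MS/MS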); settings: actives raise or lower the signal
In short: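 Medium steroid levels read by LC-MS/MS after 48 h chemical treatment (0.1% DMSO) of human adrenal H295R cells that had been forskolin-primed (10 uM, 48 h). Gain or loss fitted against DMSO; MTT cytotoxicity checked per well.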

[12] = CEETOX_H295R_CORTIC: CeeTox H295R High-throughput Steroidogenesis Assay for Corticosterone (CORTIC) (AID 2283437; active = hit-call score of the fitted dose curve at least 0.9, where 1 is the maximum; inactive = score below 0.9;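 also: corticosterone secreted into medium quantified by mass spectrometry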;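 as to AC50: human H295R adrenal cells prestimulated with forskolin before chemical exposure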); settings: actives raise or lower the signal
In short: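 Steps: seed H295R, adhere overnight; 10 uM forskolin 48 h; replace with chemical (0.1% DMSO) 48 h; extract medium with MTBE; quantify corticosterone by HPLC-MS/MS; score bidirectionally vs DMSO.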

[13] = CEETOX_H295R_CORTISOL: CeeTox H295R High-throughput Steroidogenesis Assay for Cortisol (AID 2283438; active = hit-call score of the fitted dose curve at least 0.9, where 1 is the maximum; inactive = score below 0.9); settings: actives raise or lower the signal
In short: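 Cortisol measured by HPLC-MS/MS after MTBE extraction of medium from H295R cells exposed 48 h to chemical (0.1% DMSO), following 48 h prestimulation with 10 uM forskolin. Viability assessed by MTT in the same wells.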

[14] = CEETOX_H295R_DOC: CeeTox H295R High-throughput Steroidogenesis Assay for DOC (AID 2283439; active = hit-call score of the fitted dose curve at least 0.9, where 1 is the maximum; inactive = score below 0.9); settings: actives raise or lower the signal
In short: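 11-Deoxycorticosterone quantified in medium by MTBE extraction and HPLC-MS/MS after 48 h chemical exposure (0.1% DMSO) of forskolin-primed (10 uM, 48 h) H295R cells. Same-well MTT viability; data fitted bidirectionally against DMSO.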

[15] = CEETOX_H295R_ESTRADIOL: CeeTox H295R High-throughput Steroidogenesis Assay for Estradiol (AID 2283440; active = hit-call score of the fitted dose curve at least 0.9, where 1 is the maximum; inactive = score below 0.9;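 also: estradiol secreted into medium quantified by LC-MS/MS after dansyl derivatisation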); settings: actives raise or lower the signal
In short: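 Following OECD 456 with minor changes, H295R cells received 10 uM forskolin for 48 h and then test chemical for 48 h. Hormone output was read by HPLC-MS/MS, with cytotoxic concentrations diluted until MTT viability reached ≥70%.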

[16] = CEETOX_H295R_ESTRONE: CeeTox H295R High-throughput Steroidogenesis Assay for Estrone (AID 2283441; active = hit-call score of the fitted dose curve at least 0.9, where 1 is the maximum; inactive = score below 0.9); settings: actives raise or lower the signal
In short: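 Estrone secreted into medium quantified by LC-MS/MS after dansyl chloride derivatization, following 48 h chemical exposure (0.1% DMSO final) of forskolin-prestimulated (10 uM, 48 h) H295R cells; gain or loss fitted against DMSO; MTT viability in same wells.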

[17] = target: Agonist Androgen Response Element (ARE), AR (gene 367) (UniProt P10275); assay: OT_AR_ARELUC_AG_1440: Odyssey Thera (OT) 24-hour CHO-K1 Luciferase Assay for Agonist Androgen Response Element (ARE) (AID 2283379)
Sequence of Agonist Androgen Response Element (ARE), AR (gene 367) (P10275 whole entry, looked up): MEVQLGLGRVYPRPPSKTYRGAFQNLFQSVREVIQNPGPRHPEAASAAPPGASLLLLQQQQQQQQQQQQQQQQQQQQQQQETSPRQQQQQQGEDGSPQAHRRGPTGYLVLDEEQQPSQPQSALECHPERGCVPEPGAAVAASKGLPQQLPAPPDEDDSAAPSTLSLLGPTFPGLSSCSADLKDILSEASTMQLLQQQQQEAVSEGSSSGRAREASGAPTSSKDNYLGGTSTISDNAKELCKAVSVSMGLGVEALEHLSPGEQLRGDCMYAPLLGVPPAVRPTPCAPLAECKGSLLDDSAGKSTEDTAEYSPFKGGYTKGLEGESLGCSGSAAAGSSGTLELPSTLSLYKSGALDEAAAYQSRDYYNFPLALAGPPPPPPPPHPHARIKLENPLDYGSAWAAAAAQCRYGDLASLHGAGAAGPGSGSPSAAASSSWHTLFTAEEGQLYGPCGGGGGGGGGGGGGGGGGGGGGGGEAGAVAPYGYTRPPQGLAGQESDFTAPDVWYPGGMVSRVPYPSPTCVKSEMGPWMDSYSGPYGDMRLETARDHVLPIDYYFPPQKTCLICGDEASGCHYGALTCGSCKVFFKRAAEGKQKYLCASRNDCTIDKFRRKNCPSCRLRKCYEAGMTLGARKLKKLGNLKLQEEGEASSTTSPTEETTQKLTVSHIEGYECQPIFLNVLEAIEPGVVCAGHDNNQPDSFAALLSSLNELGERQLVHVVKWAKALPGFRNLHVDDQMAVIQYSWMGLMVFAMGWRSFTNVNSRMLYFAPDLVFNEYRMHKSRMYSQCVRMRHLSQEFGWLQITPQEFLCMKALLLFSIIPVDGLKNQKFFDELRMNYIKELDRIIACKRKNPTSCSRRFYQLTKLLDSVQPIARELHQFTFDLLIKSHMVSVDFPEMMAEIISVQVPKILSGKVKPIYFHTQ
In short: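 Luminescence increase above DMSO, read after a 24 h compound treatment of CHO-K1 cells expressing an androgen response element luciferase reporter, gives the single primary endpoint; concentration-response fitting used the positive direction.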

[18] = CEETOX_H295R_ANDR: CeeTox H295R High-throughput Steroidogenesis Assay for Androstenedione (ANDR) (AID 2283436; active = hit-call score of the fitted dose curve at least 0.9, where 1 is the maximum; inactive = score below 0.9;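 also: human H295R adrenal cells exposed for 48 h with androstenedione measured in medium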); settings: actives raise or lower the signal
In short: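 Steroidogenesis in H295R adrenal cells after 48 h dosing; androstenedione quantified by LC-MS/MS, with DMSO as negative control and baseline for bidirectional curve fitting.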

Measured: AC50

CCCCc1nc2cccnc2n1Cc1ccc(-c2ccccc2-c2nnn[nH]2)cc1
active: [4] 60.8 µM | [5] 78.2 µM | [6] 15.4 µM | [7] 7.85 µM | [8] 18.5 µM | [9] 21.2 µM | [10] 10.6 µM | [14] 10.1 µM
inactive: [1] | [2] | [3] | [11] | [12] | [13] | [15] | [16]

Cc1cn([C@H]2C=C[C@@H](CO)O2)c(=O)[nH]c1=O
inactive: [1] | [4] | [6] | [8] | [9]

O=C1OC(c2ccc(O)cc2)(c2ccc(O)cc2)c2ccccc21
inactive: [17] | [6] | [7] | [8] | [9] | [10] | [18]
active: [1] 11.9 µM | [11] 1.77 µM

CCCCCCC(CCCCCCCCCCC(=O)OCC(COC(C)=O)OC(C)=O)OC(C)=O (stereo unspecified)
inactive: [1] | [2] | [3] | [4] | [5] | [6] | [7] | [9]

CC(C)(C)c1ccccc1
inactive: [1] | [6] | [7]

C#CC(O)C(CC)CCCC (stereo unspecified)
active: [6] 28.8 µM | [7] 76.3 µM
inactive: [17] | [1] | [8] | [9]

CN(C)CCCN(C)CCCN(C)C
inactive: [1] | [2] | [3] | [5] | [6] | [7] | [8] | [9]

O=[Si]=O
inactive: [1] | [2] | [3] | [8] | [9]

CC(C)c1cccc(C(C)C)c1NC(=O)NS(=O)(=O)c1cc(C(C)(C)O)co1
inactive: [1] | [4] | [5] | [6] | [7]

O=C(O)c1cccnc1
inactive: [1] | [5] | [9]

CC(=O)OC1CC(C)OC(C)O1 (stereo unspecified)
inactive: [1] | [4] | [7] | [9]

CCOCCOCCO
inactive: [17] | [6] | [7] | [9]

Cc1ccc(C(C)(C)C)c(O)c1
active: [4] 60.6 µM | [5] 80.5 µM | [6] 75 µM | [7] 78.7 µM
inactive: [1] | [2] | [3] | [6] | [7] | [8] | [9]

CC(COCC(C)OC(=O)c1ccccc1)OC(=O)c1ccccc1 (stereo unspecified)
inactive: [1] | [5] | [6] | [9] | [11] | [13] | [14]
active: [4] 19.4 µM

Cc1cc(SC2=C(O)C[C@@](CCc3ccc(N)cc3)(C(C)C)OC2=O)c(C(C)(C)C)cc1CO
inactive: [17] | [4] | [5] | [6] | [9]

CCCCC(CC)COP(=O)(OCC(CC)CCCC)OCC(CC)CCCC (stereo unspecified)
active: [4] 15.6 µM | [5] 67.1 µM | [7] 76.1 µM
inactive: [1] | [6] | [7] | [9]

CCCCCCCCCCCCCCCCO
inactive: [1] | [2] | [3] | [6] | [7] | [9]

CCN(CC)CCOc1ccc(C(=C(Cl)c2ccccc2)c2ccccc2)cc1
inactive: [17] | [8] | [9] | [13]
active: [1] 60.4 nM and 53.3 nM and 30.6 nM | [6] 9.55 µM | [10] 0.0411 µM | [11] 0.147 µM | [18] 0.222 µM | [12] 0.039 µM | [14] 0.0456 µM

CCCCC(CC)CO (stereo unspecified)
inactive: [1] | [4] | [5] | [6] | [7] | [9]

CC1(C)C(=O)NC(=O)N1CO
active: [1] 57.3 µM
inactive: [2] | [3] | [6] | [9]

CS(=O)(=O)c1ccc([C@@H](C[C@H]2CCC(=O)C2)C(=O)Nc2cnccn2)cc1Cl
inactive: [1] | [2] | [3] | [6] | [9]

CCCCCCCC(=O)OC
inactive: [1] | [2] | [3] | [6] | [7] | [9]

O=C(O)CC(O)(CC(=O)O)C(=O)O
inactive: [1] | [2] | [3] | [8] | [9]
